Experimental data from PubChem BioAssay (NCI).
This is part of a sample that, as a whole, favours compounds with a hit. Of some 79,000 tested, about 15% had one in any assay. A number with no mark means an inactive call. The source made the active and inactive calls. Cut-off read from the data, not from the text of the source: active = growth inhibition above about 70%; inactive = the rest.

Assay: NCI Yeast Anticancer Drug Screen. Data for the bub3 strain (AID 167)
Details: S. cerevisiae bub3 mutant strain, at 50.0 µM, hits give high values
How it was run: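 Steps: expose the mutant yeast strain to compound; grow alongside vehicle-treated cultures; measure growth; express inhibition against the vehicle cultures.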
Work on `COc1cc2c(cc1O)C(=O)CCCC2` yielded a growth inhibition of 14.1%.
Compound `CC(O)C1CCCCC1O` (configuration not stated) has a growth inhibition of -9.6%.
For `CC(=O)OCC1OC(n2cccnc2=O)C(OC(C)=O)C1OC(C)=O` (configuration not stated), the growth inhibition was 8.7%.
`CCCCOC(=O)c1c2nc3c(C(=O)OCCCC)ccc(C)c3oc-2c(C)c(=O)c1NC(C)=O` gave a growth inhibition of -5.3%.
In the case of `O=C(Nc1cccc([N+](=O)[O-])c1)OCC#CCOC(=O)Nc1cccc([N+](=O)[O-])c1`, the growth inhibition is reported as 9.95%.
Work on `Nc1cccc2ccc(Cl)nc12` yielded a growth inhibition of 16.3%.
`O=P(O)(O)OC1C(OP(=O)(O)O)C(OP(=O)(O)O)C(OP(=O)(O)O)C(OP(=O)(O)O)C1OP(=O)(O)O.[Cu+2]` (configuration not stated) gave a growth inhibition of -9%.
`CC(C)SSC(=O)N1CCCC1C(=O)O` (configuration not stated) gave a growth inhibition of -1%.
With `O=[N+]([O-])c1ccc(/C=N\NC(=S)Nc2ccc3cn[nH]c3c2)cc1` the growth inhibition was 17.4%.
Work on `COC(=O)CCCCCNC(=O)NCCCCCC(=O)OC` yielded a growth inhibition of -11.4%.
`COc1cc2c(cc1Cc1cc(OC)c(OC)c(OC)c1)OCO2` showed a growth inhibition of 28.9%.
Work on `N#CCCNC(CC(=O)O)C(=O)O` (configuration not stated) yielded a growth inhibition of 0.5%.
For `Cc1ccc2nc3c(C)cc(=O)cc-3sc2c1`, the growth inhibition was 74.5% (active).
`Oc1ccc(O)c(-c2ccccc2)c1` showed a growth inhibition of 33.6%.
`CCN(CC)CCOC(=O)c1noc2cc([N+](=O)[O-])ccc12` showed a growth inhibition of 5%.
`Nc1cccc(N2N=C(C(=O)O)CC2=O)c1` showed a growth inhibition of -2.7%.
With `Cc1ccccc1NC(=O)CC(=O)N1N=C(N(CCC#N)c2ccccc2Cl)CC1c1ccccc1` (configuration not stated) the growth inhibition was -10.1%.
